# Source: the supplement of paper PMC6555819
# Columns and labels:
# Test in all cases: PBM binding z-score (relative to random genomic background probes); higher = stronger binding; sequences stand for … in GC…GCGATTGACAGCGTAGAATGAAGG
# [1] = tested on: FXR:RXRa (NR concentration 270 nM, RXRa partner concentration 90 nM)
# Summary of the method: (§1)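 For binding z-scores, the reference was random background probes on custom Agilent 4×180K protein-binding microarrays. These arrays were incubated 1 h with ligand-free nuclear receptor dimers in PBS pH 7.4, 2% milk, 0.02% Triton X-100, 1 mM DTT, 0.2 mg/mL BSA and 0.4 mg/ml salmon testes DNA. Fluorescence was scanned after antibody detection of each partner (one per run) and regression-normalized.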
# [2] = tested on: LXRa:RXRa (NR concentration 270 nM, RXRa partner concentration 90 nM)
# Summary of the method: as §1
# [3] = tested on: LXRa homodimer (NR concentration 270 nM)
# Summary of the method: as §1
# [4] = tested on: LXRb:RXRa (NR concentration 270 nM, RXRa partner concentration 90 nM)
# Summary of the method: as §1
# [5] = tested on: LXRb homodimer (NR concentration 270 nM)
# Summary of the method: as §1
# [6] = tested on: PPARa:RXRa (NR concentration 270 nM, RXRa partner concentration 90 nM)
# Summary of the method: as §1
# [7] = tested on: PPARg:RXRa (NR concentration 180 nM, RXRa partner concentration 90 nM)
# Summary of the method: as §1
# [8] = tested on: PPARg:RXRa 270nM:90nM, anti-RXR (NR concentration 270 nM, RXRa partner concentration 90 nM)
# Summary of the method: as §1
# [9] = tested on: PPARg:RXRa 30nM:10nM, anti-RXR (NR concentration 30 nM, RXRa partner concentration 10 nM)
# Summary of the method: as §1
# [10] = tested on: PPARg:RXRa 90nM:30nM, anti-RXR (NR concentration 90 nM, RXRa partner concentration 30 nM)
# Summary of the method: as §1
Sequence,PBM binding z-score [1],PBM binding z-score [2],PBM binding z-score [3],PBM binding z-score [4],PBM binding z-score [5],PBM binding z-score [6],PBM binding z-score [7],PBM binding z-score [8],PBM binding z-score [9],PBM binding z-score [10]
AGATGTAGGTTAGGGTCATTCAGAAAGTAGGGAA,5.03,3.88,1.53,4.56,2.05,5.24,7.27,6.27,3.83,5.81
CCTACTGGGTCATTCAGAGGTCATTGATCATATG,5.47,6.23,6.38,5.36,1.42,5.41,6.55,5.9,3.21,5.33
ATATGTAGGTTAGGGTTATTCAGAAAGTAGGGAA,2.3,2.27,0.961,2.84,1.66,4.11,5.61,5.21,3.18,4.8
CCTACTGGGCCAAGGTCATAGATCAGTCAAAGCA,2.72,2.93,0.673,2.72,-0.469,4.19,–,4.41,2.23,3.84
CGAATTAGGTCACCAGGACAGTGAAGAGGTTGGA,4.43,2.73,0.379,2.04,-0.0787,5.25,8.25,6.75,4.82,6.53
CCTGCTAGGTCTATGGTCAGCTAAAGCAGCTCGC,-0.302,-0.394,-0.393,-0.493,-0.41,-0.509,-0.485,0.268,-1.04,-0.432
CAAACTAGGTCAAGGGGTCAAAGTCCGCTTCCCG,7.14,6.22,3.83,6.08,1.17,6.9,–,8.96,8.47,9.27
TCTAGTAGGTCACGGAGGTCACACACGACGGGTA,7.27,6.42,5.23,5.56,1.44,6.41,–,8.31,6.89,8.04
AGTCAAAGTTCATCTGGGTAACGTAAGATATGCT,6.32,6.01,5.7,4.05,1.69,4.98,–,6.09,3.73,5.62
CCTACTGGGCCAAGCTCATTGATCAGTCAAAGCA,-0.645,-0.823,-0.557,-0.699,-1.01,0.0972,–,0.223,-0.794,-0.165
ACTAGCAGGTCAAGGGTCACTCAAGATTAGTCCG,6.89,5.73,2.16,4.88,0.671,6.3,–,9.23,8.21,10.3
GATACAGGGTCATCTAGAGGCCAGAGTATGGAAA,6.84,5.02,0.214,4.22,0.201,5.87,–,5.65,2.33,4.1
TCTTGTTGATCAAAGGTTAAGAAAGCCGAAGCCT,1.37,2.26,0.368,2.11,0.469,3.71,–,6.29,5.57,6.85
CGTCCAAGGTCAGAGAGGTCAGTGACTGCCGAGT,6.33,5.11,3.23,4.11,0.108,4.74,–,4.2,1,2.64
GCATACGGGTCAAAGGTTATAGCATGAATAGAAT,7.92,5.85,0.463,5.74,0.733,7.06,–,9.95,10.1,11.7
AATACAGGGTCACTAGGTCAGAGTAGGTACGAAT,6.69,5.67,2.22,4.43,1.37,6.03,–,7.62,4.74,7.08
CGTCCAACGTCAAGGTCAGTGAAAGAGACTCGAA,1.22,1.12,-0.198,1.28,-0.439,2.04,–,0.216,-0.429,-0.211
ATATCTAGGTAAAAGTTCAGTGAATCCCGAGGAT,0.694,1.43,1.24,1.15,0.657,5.76,–,9.29,9.08,10.4
ACTAGCAGGCCAAAGGTCACTCAAGATTAGTCCG,4.72,4.93,2.36,4.8,0.456,6.05,–,8.65,8.65,9.39
CCTAGTGGGCCAAAGGTCATTGATTCCAATGCTC,5.47,5.18,3.76,5.23,0.768,6.76,–,10.7,13.5,12.9
CATACACGGTCAGCTAGGCCAGAGTAGGGACGGC,0.00236,0.294,-0.0294,-0.523,0.421,-0.409,–,-0.257,-0.34,-0.382
CTAACTAGGTCACGAAAGGTCAAAGTCGAATGAC,7.37,8.22,7.7,7.44,2.3,6.57,–,8.24,7.33,8.68
